According to PubChem BioAssay (NCI):
Compounds without any hit were thinned out: in the full panel of roughly 79,000, 15% have a hit. Calls of active or inactive are those of the source. Cut-off read from the data, not from the text of the source: active = growth inhibition above about 70%; inactive = the rest.

assay: NCI Yeast Anticancer Drug Screen. Data for the rad50 strain (AID 155);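 note: 0% = growth of vehicle-only cultures of the same strain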; details: S. cerevisiae rad50 strain growth inhibition; at 50.0 µM; stronger effect = higher value
Outline: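 Cells are treated with compound, grown, and their growth is then scored against vehicle-only cultures of the same repair-deficient yeast strain.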

Row | Structure (SMILES) | growth inhibition
1 | c1ccc(CN(CCNc2ccccc2)c2ccccc2)cc1 | 13.2% (inactive)
2 | O=S(=O)(N=N/C=C1\C=CC=CN1O)c1cccs1 | -12.1% (inactive)
3 | Cc1noc(C)c1N=Nc1ccc2nonc2c1N | -15.5% (inactive)
4 | NC(=O)C(=O)CC(=O)c1ccccc1NC1=CC(=O)C(=O)c2ccccc21 | 41% (inactive)
5 | COc1ccccc1C=Nc1ccc(O)cc1 | 8.45% (inactive)
6 | CC(CC(=N)N)NC(=O)C1CCC(N)=N1 (centres undefined) | 6% (inactive)
7 | CCN(CC)CCCC(C)Nc1ccnc2ccc3nn(C)nc3c12 (centres undefined) | -11.6% (inactive)
8 | COc1ccc2c(c1)Cc1cc(N=[N+]([O-])c3ccc4c(c3)Cc3cc(OC)ccc3-4)ccc1-2 | 8.65% (inactive)
9 | Fc1ccc(Oc2nc3ccccc3nc2-c2ccccc2)cc1 | -3.35% (inactive)
10 | CC(=O)OC1CCC2(C)C(CCC3C2C(=O)C(Br)C2(C)C(C(C)=O)CCC32)C1 (centres undefined) | -1.2% (inactive)
11 | CCN(CC)C(=O)CCC1CCCCC1 | -35% (inactive)
12 | S=C(N1CCN(c2cccc(Cl)c2)CC1)N1CCN(c2cccc(Cl)c2)CC1 | -7.4% (inactive)
13 | N#CC(=Nc1ccccc1)c1cccc(Br)c1 | 34.5% (inactive)
14 | CCOC(=O)CCCCN(CC)CCCCC(=O)OCC | 2.65% (inactive)
15 | Cc1c2c(cc3c1CCC1(C)C3CCC1C(C)/C=C/C(C)C(C)C)CC(O)CC2 (centres undefined) | 6.65% (inactive)
16 | O=C(O)COc1ccccc1-c1ccccc1 | -34.4% (inactive)
17 | CCOC(=O)c1cc2c(cn1)[nH]c1cccc(N)c12 | -10.3% (inactive)
18 | COc1cccc(N=Nc2c(-c3ccccc3)nn(C(=S)S)c2C)c1 | -2.6% (inactive)
19 | Cc1cc2c(cc1C)NC(=O)CC(c1ccccc1)=N2 | 18% (inactive)
20 | CCCOC(=O)Nc1cccc(C)c1 | 17.7% (inactive)
21 | Cc1cc([NH-])c([NH-])cc1C.[Cl][Pt+2][Cl] | -2.85% (inactive)

assay: NCI Yeast Anticancer Drug Screen. Data for the mec2-1 strain (AID 157); details: S. cerevisiae mec2-1 strain, at 50.0 µM, stronger effect = higher value
Outline: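 Using mec2-1 yeast: add compound, measure growth, express inhibition versus vehicle-treated cultures.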

Row | Structure (SMILES) | growth inhibition
22 | COc1cccc(OC(=O)Nc2ccccc2)c1 | -10.6% (inactive)
23 | O=C1C(O)=C(Cl)C(=O)C(O)=C1Cl.[Zn+2] | -25.8% (inactive)
24 | O=CNCC(O)c1ccc2c(c1)[nH]c1ccccc12 (centres undefined) | -16.2% (inactive)
25 | C1CCCCCC2=C(CCCC1)CCCO2 | -7.5% (inactive)
26 | CSC1=NC=C(C#N)C2=NC(c3ccc(Cl)cc3)NN12 (centres undefined) | 2% (inactive)
27 | COc1cc(CCl)c(OC)cc1Cl | 0.9% (inactive)
28 | CC(=O)CC(=O)Nc1ccc(C(=O)c2ccccc2)cc1 | -41.3% (inactive)
29 | O=C(N/C(=C\c1ccccc1[N+](=O)[O-])c1nc2ccccc2[nH]1)c1ccccc1 | -1.45% (inactive)
30 | ClCC#CCCl | -10.9% (inactive)
31 | NS(=O)(=O)c1ccc(Nc2c3ccccc3nc3ncccc23)cc1 | 7.35% (inactive)
32 | CCCCCNC(=O)CCC | 1.2% (inactive)
33 | Cc1ccc(N=C2C(c3ccccc3)=C(SC3=C(c4ccccc4)C(=Nc4ccc(C)cc4)c4ccccc43)c3ccccc32)cc1 | 0.7% (inactive)
34 | CS(=O)(=O)OCC(CCl)(CCl)CCl | 0.55% (inactive)
35 | O=C(N=c1ccc2nc(=O)[nH]n(O)c-2c1)C(F)(F)F | 5.5% (inactive)
36 | Cc1nc([N+](=O)[O-])cn1CC(=N)N | -28.8% (inactive)
37 | NC1=C(Br)C(=O)c2[nH]c(=O)[nH]c(=O)c2C1=O | 7.6% (inactive)
38 | CC1(C)C(=NN=C(N)N)C(C)(C)C1=NN=C(N)N | -6.95% (inactive)
39 | CC1OC(C)(c2ccccc2)OC1C (centres undefined) | 13.8% (inactive)
40 | COc1cccc(C(F)(F)F)c1 | 10.3% (inactive)
41 | c1ccc(CN(CCNc2ccccc2)c2ccccc2)cc1 | 48.4% (inactive)
42 | O=S(=O)(N=N/C=C1\C=CC=CN1O)c1cccs1 | 6.3% (inactive)
43 | Cc1noc(C)c1N=Nc1ccc2nonc2c1N | 7.6% (inactive)
44 | NC(=O)C(=O)CC(=O)c1ccccc1NC1=CC(=O)C(=O)c2ccccc21 | 29.1% (inactive)
45 | COc1ccccc1C=Nc1ccc(O)cc1 | 12.3% (inactive)
46 | CC(CC(=N)N)NC(=O)C1CCC(N)=N1 (centres undefined) | -41.2% (inactive)
47 | CCN(CC)CCCC(C)Nc1ccnc2ccc3nn(C)nc3c12 (centres undefined) | -4.6% (inactive)
48 | COc1ccc2c(c1)Cc1cc(N=[N+]([O-])c3ccc4c(c3)Cc3cc(OC)ccc3-4)ccc1-2 | 1.35% (inactive)
49 | Fc1ccc(Oc2nc3ccccc3nc2-c2ccccc2)cc1 | 4.5% (inactive)
